# The panel holds about 83,000 compounds, 20% with a hit somewhere; the sample as a whole holds those more often.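 Testing used 96-well plates and a 48-hour single-concentration exposure. Example: -40 means 40% of the starting cells died.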 A number with no mark means an inactive call. Calls of active or inactive are those of the source. Rule for the calls: active = growth percent below 10; inactive = the rest.
# Test system: ACHN renal
# Experiment: NCI-60 one-dose screen, 48 h (100 = growth as untreated, 0 = no growth, -100 = all killed)
# Settings: 10 µM unless noted
row,Compound,growth
1,Cc1cccc(-[n+]2noc(N)n2)c1,46.1%
2,O=C(NCc1ccccc1)c1cccc([N+](=O)[O-])c1,102%
3,C/C(Cc1ccccc1)=N\O,106%
4,CCCCCC/C=C\CCCCCCCCCc1cc(O)cc(OC)c1O,12.7%
5,CC1(C)OC2C(CO)OC(n3ccc(=O)[nH]c3=O)C2O1 (stereo not given),104%
6,C/C=C/C1OCC(CC)C(CCC)O1 (stereo not given),110%
7,O=c1nc(Nc2cccc(Cl)c2)oc2cc(Cl)oc(=O)c12,81.3%
8,NC(CO)(CO)c1ccccc1,112%
9,ClCC(Cl)[C@@H]1CC2C=CC1C2 (stereo not given in full),108%
10,CN=S(=O)(OCCCCCOS(=O)(=NC)c1ccc(C)cc1)c1ccc(C)cc1 (stereo not given),77.2%
11,CCCCN(C=S)CCCC,95.7%
12,CCCCCCCCCc1ccc(OC(C)=O)cc1,109%
13,Cc1nc(C)c(C(=O)O)cc1C(=O)O,104%
14,CC(=O)N(CCCCCCN(C(C)=O)C(C)=O)C(C)=O,104% [100 µM]
15,CN1CCCN(C(c2ccccc2)c2ccc(Br)cc2)CC1 (stereo not given),50.6%
16,CCOc1ccc(NC(=S)N2CCC(CCCC3CCN(C(=S)Nc4ccc(OCC)cc4)CC3)CC2)cc1,82.8%

# Test system: CAKI-1 renal
# Experiment: as above
# Settings: 10 µM unless noted
row,Compound,growth
1,CC(=O)C1C(=O)C(=O)N(c2ccc(Cl)c(Cl)c2)C1=O (stereo not given),93.4%
2,NNc1ncnc2nc[nH]c12,42.3%
3,CC1(C)CC(=O)C=C(N)C1,85.1%
4,O=C1Nc2ccccc2/C1=C\c1ccccc1O,88.6%
5,C=CCc1cc(OC)c(OC)c(OC)c1,100%
6,COCC(N)=O,104%
7,C/C(O)=C(/C=N/C(=S)Nc1ccccc1)C(=O)Nc1ccccc1C,101%
8,CSc1nsc(N)n1,97.2%
9,c1ccc(Oc2c3ccccc3nc3ccccc23)cc1,-20.4% (active)
10,NC(CSSCC(N)C(=O)O)C(=O)O (stereo not given),11.4%
11,O=C(O)c1c[nH]c2ccccc2c1=O,100%
12,CC(C)N1CC(=O)N2CSCC2C1=O (stereo not given),100%
13,O=C(Oc1ccccc1Cl)c1ccc(Cl)cc1Cl,99.8%
14,CN(C)c1ncnc2c1cnn2C,100%
15,CC(=O)NNC(=S)/N=C\C(C(=O)c1ccccc1)=C(/O)c1ccccc1,98.3%
16,C=CC(C)C(C)(C)O (stereo not given),94.5%
17,C=COC(=O)CCOCC(CC)CCCC (stereo not given),96.5%
18,CCCCCCCCCCCCSC1=C(Cl)C(=O)C(OC)=C(OC)C1=O,70.8%
19,Cc1onc(-c2c(F)cccc2Cl)c1-c1ncc(-c2ccc(Br)cc2)o1,33.1%

row,Compound,growth
1,CC(=O)/C(C)=N\OC(=O)Nc1ccccc1,97.8%
2,Cc1ccc(S(=O)(=O)Oc2ccc3sc4c(CO)ccc(NCCN(C)C)c4c(=O)c3c2)cc1,-91% [100 µM] (active)
3,Cc1cccc(-[n+]2noc(N)n2)c1,59.6%
4,O=C(NCc1ccccc1)c1cccc([N+](=O)[O-])c1,102%
5,C/C(Cc1ccccc1)=N\O,115%
6,CCCCCC/C=C\CCCCCCCCCc1cc(O)cc(OC)c1O,-29.1% (active)
7,CC1(C)OC2C(CO)OC(n3ccc(=O)[nH]c3=O)C2O1 (stereo not given),101%
8,C/C=C/C1OCC(CC)C(CCC)O1 (stereo not given),99.9%
9,O=c1nc(Nc2cccc(Cl)c2)oc2cc(Cl)oc(=O)c12,79.6%
10,NC(CO)(CO)c1ccccc1,96.1%
11,ClCC(Cl)[C@@H]1CC2C=CC1C2 (stereo not given in full),100%
12,CN=S(=O)(OCCCCCOS(=O)(=NC)c1ccc(C)cc1)c1ccc(C)cc1 (stereo not given),74.6%
13,CCCCN(C=S)CCCC,95.2%
14,CCCCCCCCCc1ccc(OC(C)=O)cc1,103%
15,Cc1nc(C)c(C(=O)O)cc1C(=O)O,100%
16,CC(=O)N(CCCCCCN(C(C)=O)C(C)=O)C(C)=O,98.7% [100 µM]
17,CN1CCCN(C(c2ccccc2)c2ccc(Br)cc2)CC1 (stereo not given),49.2%
18,CCOc1ccc(NC(=S)N2CCC(CCCC3CCN(C(=S)Nc4ccc(OCC)cc4)CC3)CC2)cc1,69.7%

# Test system: A498 renal
# Experiment: as above
# Settings: 10 µM unless noted
row,Compound,growth
1,CC(=O)C1C(=O)C(=O)N(c2ccc(Cl)c(Cl)c2)C1=O (stereo not given),118%
2,NNc1ncnc2nc[nH]c12,55.1%
3,CC1(C)CC(=O)C=C(N)C1,85.1%
4,O=C1Nc2ccccc2/C1=C\c1ccccc1O,105%
5,C=CCc1cc(OC)c(OC)c(OC)c1,100%
6,COCC(N)=O,96.6%
7,C/C(O)=C(/C=N/C(=S)Nc1ccccc1)C(=O)Nc1ccccc1C,86.1%
8,CSc1nsc(N)n1,87.5%
9,c1ccc(Oc2c3ccccc3nc3ccccc23)cc1,33%
10,NC(CSSCC(N)C(=O)O)C(=O)O (stereo not given),-7.36% (active)
11,O=C(O)c1c[nH]c2ccccc2c1=O,127%
12,CC(C)N1CC(=O)N2CSCC2C1=O (stereo not given),123%
13,O=C(Oc1ccccc1Cl)c1ccc(Cl)cc1Cl,94.2%
14,CN(C)c1ncnc2c1cnn2C,112%
15,CC(=O)NNC(=S)/N=C\C(C(=O)c1ccccc1)=C(/O)c1ccccc1,105%
16,C=CC(C)C(C)(C)O (stereo not given),91.4%
17,C=COC(=O)CCOCC(CC)CCCC (stereo not given),91.9%
18,CCCCCCCCCCCCSC1=C(Cl)C(=O)C(OC)=C(OC)C1=O,77.4%
19,Cc1onc(-c2c(F)cccc2Cl)c1-c1ncc(-c2ccc(Br)cc2)o1,86.4%

row,Compound,growth
1,CC(=O)/C(C)=N\OC(=O)Nc1ccccc1,101%
2,Cc1ccc(S(=O)(=O)Oc2ccc3sc4c(CO)ccc(NCCN(C)C)c4c(=O)c3c2)cc1,-71.6% [100 µM] (active)
3,Cc1cccc(-[n+]2noc(N)n2)c1,113%
4,O=C(NCc1ccccc1)c1cccc([N+](=O)[O-])c1,82.3%
5,C/C(Cc1ccccc1)=N\O,103%
6,CCCCCC/C=C\CCCCCCCCCc1cc(O)cc(OC)c1O,-18.5% (active)
7,CC1(C)OC2C(CO)OC(n3ccc(=O)[nH]c3=O)C2O1 (stereo not given),75.9%
8,C/C=C/C1OCC(CC)C(CCC)O1 (stereo not given),91.7%
9,O=c1nc(Nc2cccc(Cl)c2)oc2cc(Cl)oc(=O)c12,103%
10,NC(CO)(CO)c1ccccc1,101%
11,ClCC(Cl)[C@@H]1CC2C=CC1C2 (stereo not given in full),80.2%
12,CN=S(=O)(OCCCCCOS(=O)(=NC)c1ccc(C)cc1)c1ccc(C)cc1 (stereo not given),87.6%
13,CCCCN(C=S)CCCC,91.4%
14,CCCCCCCCCc1ccc(OC(C)=O)cc1,70.1%
15,Cc1nc(C)c(C(=O)O)cc1C(=O)O,89.3%
16,CC(=O)N(CCCCCCN(C(C)=O)C(C)=O)C(C)=O,108% [100 µM]
17,CN1CCCN(C(c2ccccc2)c2ccc(Br)cc2)CC1 (stereo not given),74.2%
18,CCOc1ccc(NC(=S)N2CCC(CCCC3CCN(C(=S)Nc4ccc(OCC)cc4)CC3)CC2)cc1,79%
